Assay [1] can be described thus: qHTS assay for small molecules that induce genotoxicity in human embryonic kidney cells expressing luciferase-tagged ATAD5 (AID 651632). Further: nearly all actives have a fitted effect of over 15% in size. The procedure, abridged: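 Quantitative HTS in HEK293T expressing luciferase-tagged ATAD5, whose levels rise upon DNA damage. Exposure ran 16 hr at 37C and 5% CO2, with luminescence read 30 min after Amplite addition at room temperature.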
(In qHTS, concentration-response curves come from the screen itself.)

A short description of assay [2]: qHTS assay for small molecule agonists of the p53 signaling pathway - cell viability (AID 651633; calls by dose curve; further: nearly all actives have a fitted effect of over 30% in size; further: potency means the concentration at half of the fitted maximal effect). In a few lines:
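p53RE-bla cells were treated with compound for 16 hours at 37 C. Cytotoxicity was then measured as CellTiter-Glo luminescence after 30 min at room temperature.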

A short description of assay [3]: qHTS assay for small molecules that induce genotoxicity in human embryonic kidney cells expressing luciferase-tagged ATAD5 - cell viability (AID 651634; calls by dose curve; further: nearly all actives have a fitted effect of over 25% in size). In a few lines: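 After 15.5 hr incubation with compound at 37C, 5% CO2, HEK293T ATAD5-luciferase cells received CellTiter-Fluor reagent; fluorescence intensity was quantified following 30 min at 37C.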
Assay [4] can be described thus: qHTS assay for small molecule disruptors of the mitochondrial membrane potential - cell viability (AID 720634; calls by dose curve;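 further: human HepG2 liver cancer cells; series mostly up to about 83 µM; nearly all actives have a fitted effect of over 20% in size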). The procedure, abridged:
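ATP-based luminescent viability readout (CellTiter-Glo, 30 min, room temperature) in HepG2 cells multiplexed with the m-MPI membrane potential dye; compound exposure lasted 1 hr at 37 C.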

The nature of assay [5]: qHTS assay for small molecule disruptors of the mitochondrial membrane potential (AID 720635). The procedure, abridged:
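HepG2 cells exposed to compound 1 hr at 37C, then Mito-MPS dye 30 min. Ratio read of aggregate (540/590 nm) versus monomer (490/535 nm) fluorescence.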

A short description of assay [6]: qHTS assay to test for compound auto fluorescence at 535 nm (green) in HepG2 cells (AID 720675).
Assay [7] is described as follows: qHTS assay to test for compound auto fluorescence at 590 nm (red) in HEK293 cells (AID 720679). The procedure, abridged:
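HEK293 cells (2,000/well, 10% dialyzed FBS) attached 4-5 hr, then dosed with compound or DMSO and incubated overnight at 37C, 5% CO2. Red fluorescence read at 540/590 nm, Rose Bengal sodium as reference fluorophore.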

The nature of assay [8]: qHTS assay to test for compound auto fluorescence at 535 nm (green) in HEK293 cells (AID 720680).
A short description of assay [9]: qHTS assay to test for compound auto fluorescence at 460 nm (blue) in HEK293 cell free culture (AID 720681). The procedure, abridged: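 Compounds were added to cell-free DMEM with 10% FBS and fluorescence read directly. The blue channel used 405 nm excitation and 460 nm emission, with triamterene as the reference fluorophore.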
A short description of assay [10]: qHTS assay to test for compound auto fluorescence at 535 nm (green) in HEK293 cell free culture (AID 720682). The procedure, abridged: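 Green-channel intensity (Ex/Em 485/535 nm) was recorded from compound-treated wells containing only DMEM with 10% FBS. Fluorescein provided the equivalency standard.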
Assay [11] is described as follows: qHTS assay to test for compound auto fluorescence at 590 nm (red) in HEK293 cell free culture (AID 720683). The procedure, abridged:
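Cell-free wells of DMEM with 10% FBS received compound, and intrinsic fluorescence was read at excitation/emission 540/590 nm. Values expressed as equivalence to Rose Bengal sodium.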

The nature of assay [12]: qHTS assay to test for compound auto fluorescence at 590 nm (red) in HepG2 cell free culture (AID 720684). In a few lines:
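Auto fluorescence equivalency versus Rose Bengal sodium, red channel Ex/Em 540/590 nm; compounds in cell-free MEM/10% FBS; DMSO vehicle control.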

Assay [13] in a line: qHTS assay to test for compound auto fluorescence at 460 nm (blue) in HepG2 cell free culture (AID 720685). The procedure, abridged:
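Cell-free plates of MEM plus 10% FBS received 23 nL compound or DMSO vehicle; blue-channel (405/460 nm) intensity scored against triamterene as reference fluorophore.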

Assay [14] is described as follows: qHTS assay to test for compound auto fluorescence at 535 nm (green) in HepG2 cell free culture (AID 720686).
Assay [15] can be described thus: qHTS assay to test for compound auto fluorescence at 460 nm (blue) in HepG2 cells (AID 720687). The procedure, abridged: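 HepG2 cells in MEM with 10% FBS, attached overnight at 37 C, were exposed to compound or DMSO for 1 hr at 37 C, 5% CO2. Blue fluorescence was read at 405/460 nm, with triamterene as reference fluorophore.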
The target of assay [16] is Glucocorticoid receptor (Homo sapiens) (UniProt P04150). The assay is described as follows: qHTS assay to identify small molecule agonists of the glucocorticoid receptor (GR) signaling pathway (AID 720691; active means well fitted activation curve with a large enough effect in the signal ratio in the repeat runs, not every such curve was filed as active; the % refers to the signal ratio). In a few lines: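 Cells: GR-bla HeLa, endogenous GR with stably integrated GRE-beta-lactamase reporter. Treatment 18 h, 37 C, compounds delivered in DMSO. Detection via LiveBLAzer B/G FRET substrate, 2 h RT, fluorescence intensity.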

For assay [17] the target is unchanged. The assay is described as follows: qHTS assay to identify small molecule antagonists of the glucocorticoid receptor (GR) signaling pathway (AID 720692; active means well fitted inhibition curve with a large enough effect in the signal ratio in the repeat runs, not every such curve was filed as active; the % refers to the signal ratio; further: potency means the concentration at half of the fitted maximal effect). In a few lines: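 Quantitative HTS in antagonist format: HeLa cells expressing endogenous GR and a stably integrated GRE-bla reporter, stimulated with 5 nM dexamethasone (final) alongside test compounds for 18 h.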

A short description of assay [18]: qHTS assay to test for compound auto fluorescence at 590 nm (red) in HepG2 cells (AID 720674). The procedure, abridged: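 Seeding: 2,000 HepG2 cells/well, MEM/10% FBS, overnight 37 C. Dosing: compound vs DMSO. Incubation: 1 hr, 37 C, 5% CO2. Read: fluorescence 540 ex/590 em, Rose Bengal sodium as red reference.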
The nature of assay [19]: qHTS assay to test for compound auto fluorescence at 460 nm (blue) in HEK293 cells (AID 720678). In a few lines:
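HEK293 cells (2,000/well, medium with 10% dialyzed FBS) attached 4-5 hr, then exposed to compound overnight at 37C, 5% CO2. Blue fluorescence read at 405/460 nm, with triamterene as reference fluorophore.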

Consider seven compounds from PubChem BioAssay (Tox21).

Unmarked numbers belong to inactive results. Results filed as inconclusive are left out. Active and inactive are the calls of the source. Unless noted, the call rests on the fitted dose curve; in most records, active means well fitted curve in the direction sought with a large enough effect in the repeat runs; inconclusive means weak or mixed curves; inactive means no such curve, though single readings can be large; an effect the other way counts as inactive or inconclusive.

Sequence of Glucocorticoid receptor (Homo sapiens) (P04150 whole entry, looked up): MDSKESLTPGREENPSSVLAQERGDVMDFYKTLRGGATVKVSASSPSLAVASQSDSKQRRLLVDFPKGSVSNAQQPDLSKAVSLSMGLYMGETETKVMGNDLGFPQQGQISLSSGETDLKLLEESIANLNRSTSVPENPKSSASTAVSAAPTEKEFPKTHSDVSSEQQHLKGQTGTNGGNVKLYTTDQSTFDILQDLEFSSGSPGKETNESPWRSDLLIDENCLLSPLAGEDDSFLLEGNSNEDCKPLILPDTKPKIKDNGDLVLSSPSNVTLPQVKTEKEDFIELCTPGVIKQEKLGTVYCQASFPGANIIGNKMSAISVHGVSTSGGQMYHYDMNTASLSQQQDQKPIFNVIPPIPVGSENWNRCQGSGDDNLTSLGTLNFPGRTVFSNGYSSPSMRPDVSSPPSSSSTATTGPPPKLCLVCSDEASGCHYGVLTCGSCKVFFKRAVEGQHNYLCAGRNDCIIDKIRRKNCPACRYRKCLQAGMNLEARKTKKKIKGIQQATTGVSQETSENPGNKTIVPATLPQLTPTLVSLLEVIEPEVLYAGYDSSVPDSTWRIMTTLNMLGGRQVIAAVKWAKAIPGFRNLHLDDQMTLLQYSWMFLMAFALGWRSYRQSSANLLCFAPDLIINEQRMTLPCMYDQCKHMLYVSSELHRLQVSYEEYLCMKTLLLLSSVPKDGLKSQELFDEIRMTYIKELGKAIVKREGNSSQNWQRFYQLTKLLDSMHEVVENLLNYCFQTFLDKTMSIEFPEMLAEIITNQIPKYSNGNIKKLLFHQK

`C[C@@]12CCC[C@H]1[C@@H]1CC[C@H]3C[C@@H](O)CC[C@]3(C)[C@H]1CC2`: the Potency entry in [1], in [2], in assay [3], in assay [4], in assay [5] and in assay [9] was “inactive” throughout. Further, the Potency entry in assay [13], in assay [15], in assay [16] and in assay [17] was “inactive” each time. For the same compound, the compound was called inactive in assay [6], in assay [7], in assay [8], in assay [10], in [11] and in assay [12]. In addition, the compound was called inactive in assay [14].

Regarding `CCOc1cccc(-n2cc(C(=O)N3CCN(c4cc(C(=O)O)c5ccccc5c4)CC3)nc2-c2ccc(C)cc2)c1`, the Potency entry in [1], in [4], in assay [19], in [9], in [13] and in [15] was “inactive” throughout. Besides, the Potency result in assay [16] was “inactive”. Further, the Potency in [2] is 20.7 µM (active); in assay [17] it was 14.8 µM (active). The compound was called inactive in [18], in assay [6], in [7], in assay [8], in assay [10] and in assay [11]. For the same compound, the result in [12] and in assay [14] was inactive.

For the compound `c1ccc2sc(SN(C3CCCCC3)C3CCCCC3)nc2c1`, the Potency result in [1], in [3], in assay [19], in [9], in assay [13] and in [15] was “inactive” throughout. The compound was called inactive in assay [18], in [6], in assay [7], in [8], in assay [10] and in assay [11]. For the same compound, the call in [12] and in assay [14] was inactive.

For `CC(=O)c1ccc([N+](=O)[O-])cc1`, the Potency entry in assay [1], in assay [2], in assay [3], in assay [4], in assay [9] and in [13] was “inactive” in each case. In addition, the Potency result in assay [15] and in [16] was “inactive” throughout. Moreover, the compound was called inactive in assay [6], in assay [7], in assay [8], in [10], in [11] and in [12]. Besides, the result in assay [14] was inactive.

For the compound `O=C(O)CCc1nc(-c2ccccc2)c(-c2ccccc2)o1`, the Potency result in assay [1], in [2], in assay [4], in assay [5], in [19] and in [9] was “inactive” each time. The Potency entry in [13], in assay [15], in assay [16] and in assay [17] was “inactive” in each case. The result in assay [6], in assay [7], in [8], in assay [10], in assay [11] and in [12] was inactive. Further, in assay [14], the call was inactive.

Take `Cc1ccc(Cl)c(Nc2ccccc2C(=O)O)c1Cl`: the Potency entry in assay [1], in assay [2], in assay [4], in assay [19], in assay [9] and in assay [13] was “inactive” each time. For the same compound, the Potency result in assay [15] was “inactive”. Further, the outcome in assay [18], in [6], in assay [7], in [10], in assay [11] and in assay [12] was inactive. For the same compound, the result in assay [14] was inactive.

`Cc1cccc(O)c1N`: the Potency result in [1], in assay [2], in assay [4], in assay [19], in assay [9] and in assay [13] was “inactive” in each case. For the same compound, the Potency result in [15], in assay [16] and in assay [17] was “inactive” each time. The call in [18], in assay [6], in assay [7], in [8], in assay [10] and in [11] was inactive. Also, the result in [12] and in [14] was inactive.
